# Laboratory results as given in the supplement of paper PMC10037445.
# Where “and” joins values, the source holds several entries; their conditions need not be identical. Identical values can stand only once. Over roughly 2,900 compounds, “NF-kB SEAP reporter activity, fold change vs agonist alone” has its median near 0.99; the highest 2% begin near 2.6. Only a selection was taken, and the highest values are over-represented in it overall.
# Experiments:
# RAW-Dual [1] = experiment: NF-kB SEAP reporter activity, fold change vs agonist alone; higher = enhanced NF-kB activity; settings: library stock concentration (final ~1000-fold dilution): 10 mM
# In short: (§1)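 RAW-Dual macrophages were seeded in DMEM at 50,000 cells/well in 384-well plates, given 50 nL of library stock by pin tool, and given a PRR agonist 1 h later. Plates were held at 37 °C, 5% CO2 for 20 hours, after which supernatant was read for IRF by QuantiLuc luminescence and for NF-κB by QuantiBlue absorbance at 620 nm. Reporter activity is expressed as fold change over wells that received agonist alone. A well was called cytotoxic when IncuCyte confluency fell below 70% of agonist controls in both mask sets.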
# RAW-Dual [2] = experiment: NF-kB SEAP reporter activity, fold change vs agonist alone; cytotoxicity flag (confluency mask): not cytotoxic; higher = enhanced NF-kB activity
# In short: as §1
# RAW-Dual [3] = experiment: NF-kB SEAP reporter activity, fold change vs agonist alone; cytotoxicity flag (confluency mask): cytotoxic (confluency <70% of control); higher = enhanced NF-kB activity
# In short: as §1
# [4] = cytotoxicity flag (confluency mask): not cytotoxic, agonist: Imiquimod (TLR7) […]
# [5] = cytotoxicity flag (confluency mask): not cytotoxic, agonist: MPLA (TLR4) […]
# [6] = agonist: ODN 1826 (TLR9) 0.5 ug/mL
# [7] = agonist: Pam2CSK4 (TLR2/6) 0.1 ug/mL
# [8] = agonist: Pam3CSK4 (TLR2/1) 0.1 ug/mL
# [9] = cytotoxicity flag (confluency mask): cytotoxic (confluency <70% of control), agonist: Imiquimod (TLR7) […]
# [10] = cytotoxicity flag (confluency mask): cytotoxic (confluency <70% of control), agonist: MPLA (TLR4) […]
structure (smiles),measurement,setting,value
CCN(C(=O)c1c(O)n(C)c2cccc(Cl)c2c1=O)c1ccccc1,NF-kB SEAP reporter activity,RAW-Dual [1]; [4],0.913
same,NF-kB SEAP reporter activity,RAW-Dual [1]; [5],0.993
CCN(C(=O)c1c(O)n(C)c2cccc(Cl)c2c1=O)c1ccccc1 (library stock concentration (final ~1000-fold dilution): 10 mM),NF-kB SEAP reporter activity,RAW-Dual [2]; agonist: LPS (TLR4) 0.1 ug/mL,1.08
same,NF-kB SEAP reporter activity,RAW-Dual [2]; [6],1.06
same,NF-kB SEAP reporter activity,RAW-Dual [2]; [7],1.01
same,NF-kB SEAP reporter activity,RAW-Dual [2]; [8],1
C=C(Cc1ccccc1Cl)C(=O)OCC,NF-kB SEAP reporter activity,RAW-Dual [1]; [9],0.73
same,NF-kB SEAP reporter activity,RAW-Dual [1]; [10],0.891
C=C(Cc1ccccc1Cl)C(=O)OCC (library stock concentration (final ~1000-fold dilution): 10 mM),NF-kB SEAP reporter activity,RAW-Dual [3]; agonist: LPS (TLR4) 0.1 ug/mL,0.636
same,NF-kB SEAP reporter activity,RAW-Dual [3]; [6],0.588
same,NF-kB SEAP reporter activity,RAW-Dual [3]; [7],0.682
same,NF-kB SEAP reporter activity,RAW-Dual [3]; [8],0.806
Cn1cc(-c2cc(Oc3cc(F)c(NC(=O)C4(C(=O)Nc5ccccc5)CC4)cc3F)ccn2)cn1 (library stock concentration (final ~1000-fold dilution): 10 mM),NF-kB SEAP reporter activity,RAW-Dual [2]; agonist: LPS (TLR4) 0.1 ug/mL,3.09
same,NF-kB SEAP reporter activity,RAW-Dual [2]; [6],0.863
same,NF-kB SEAP reporter activity,RAW-Dual [2]; [7],0.629
same,NF-kB SEAP reporter activity,RAW-Dual [2]; [8],0.98
Cn1cc(-c2cc(Oc3cc(F)c(NC(=O)C4(C(=O)Nc5ccccc5)CC4)cc3F)ccn2)cn1,NF-kB SEAP reporter activity,RAW-Dual [1]; [4],0.974
same,NF-kB SEAP reporter activity,RAW-Dual [1]; [5],1.71
COc1cc2nccc(Oc3ccc(NC(=O)C4(C(=O)Nc5ccc(F)cc5)CC4)cc3)c2cc1OC.O=C(O)CC(O)C(=O)O (library stock concentration (final ~1000-fold dilution): 10 mM),NF-kB SEAP reporter activity,RAW-Dual [2]; agonist: LPS (TLR4) 0.1 ug/mL,0.861
same,NF-kB SEAP reporter activity,RAW-Dual [2]; [6],0.525
same,NF-kB SEAP reporter activity,RAW-Dual [2]; [7],0.284
same,NF-kB SEAP reporter activity,RAW-Dual [2]; [8],0.277
COCCNCc1ccc(-c2cc3nccc(Oc4ccc(NC(=O)C5(C(=O)Nc6ccc(F)cc6)CC5)cc4F)c3s2)nc1 (library stock concentration (final ~1000-fold dilution): 10 mM),NF-kB SEAP reporter activity,RAW-Dual [2]; agonist: LPS (TLR4) 0.1 ug/mL,0.36
same,NF-kB SEAP reporter activity,RAW-Dual [2]; [6],0.205
same,NF-kB SEAP reporter activity,RAW-Dual [2]; [7],0.0909
same,NF-kB SEAP reporter activity,RAW-Dual [2]; [8],0.149
COc1cc2nccc(Oc3ccc(NC(=O)C4(C(=O)Nc5ccc(F)cc5)CC4)cc3)c2cc1OC.O=C(O)CC(O)C(=O)O,NF-kB SEAP reporter activity,RAW-Dual [1]; [4],0.796
same,NF-kB SEAP reporter activity,RAW-Dual [1]; [5],0.939
COCCNCc1ccc(-c2cc3nccc(Oc4ccc(NC(=O)C5(C(=O)Nc6ccc(F)cc6)CC5)cc4F)c3s2)nc1,NF-kB SEAP reporter activity,RAW-Dual [1]; [4],0.327
same,NF-kB SEAP reporter activity,RAW-Dual [1]; [5],0.388
COc1ccc2cc1Oc1ccc(cc1)CC1c3cc(c(OC)cc3CCN1C)Oc1c(O)c(OC)cc3c1C(C2)N(C)CC3 (centres undefined),NF-kB SEAP reporter activity,RAW-Dual [1]; [9],0.618
same,NF-kB SEAP reporter activity,RAW-Dual [1]; [10],2.39
COc1ccc2cc1Oc1ccc(cc1)CC1c3cc(c(OC)cc3CCN1C)Oc1c(O)c(OC)cc3c1C(C2)N(C)CC3 (centres undefined) (library stock concentration (final ~1000-fold dilution): 10 mM),NF-kB SEAP reporter activity,RAW-Dual [3]; agonist: LPS (TLR4) 0.1 ug/mL,1.81
same,NF-kB SEAP reporter activity,RAW-Dual [3]; [6],0.241
same,NF-kB SEAP reporter activity,RAW-Dual [3]; [7],2.15
same,NF-kB SEAP reporter activity,RAW-Dual [3]; [8],1.31
O=C1C(CCC(O)c2ccc(F)cc2)C(c2ccc(O)cc2)N1c1ccc(F)cc1 (centres undefined) (library stock concentration (final ~1000-fold dilution): 10 mM),NF-kB SEAP reporter activity,RAW-Dual [2]; agonist: LPS (TLR4) 0.1 ug/mL,1.42
same,NF-kB SEAP reporter activity,RAW-Dual [2]; [6],0.665
same,NF-kB SEAP reporter activity,RAW-Dual [2]; [7],0.889
same,NF-kB SEAP reporter activity,RAW-Dual [2]; [8],0.589
O=C1C(CCC(O)c2ccc(F)cc2)C(c2ccc(O)cc2)N1c1ccc(F)cc1 (centres undefined),NF-kB SEAP reporter activity,RAW-Dual [1]; [4],0.952
same,NF-kB SEAP reporter activity,RAW-Dual [1]; [5],1.38
CC1(C)SC2CC(=O)N2C1C(=O)OCOC(=O)C1N2C(=O)C(NC(=O)C(N)c3ccccc3)C2S(=O)(=O)C1(C)C.Cc1ccc(S(=O)(=O)O)cc1 (centres undefined),NF-kB SEAP reporter activity,RAW-Dual [1]; [5],1.02
CC1(C)SC2CC(=O)N2C1C(=O)OCOC(=O)C1N2C(=O)C(NC(=O)C(N)c3ccccc3)C2S(=O)(=O)C1(C)C.Cc1ccc(S(=O)(=O)O)cc1 (centres undefined) (library stock concentration (final ~1000-fold dilution): 10 mM),NF-kB SEAP reporter activity,RAW-Dual [2]; agonist: LPS (TLR4) 0.1 ug/mL,1.26
same,NF-kB SEAP reporter activity,RAW-Dual [2]; [6],0.797
same,NF-kB SEAP reporter activity,RAW-Dual [2]; [7],1.02
same,NF-kB SEAP reporter activity,RAW-Dual [2]; [8],0.873
CN1C(CC(=O)c2ccccc2)CCCC1CC(O)c1ccccc1.Cl (centres undefined) (library stock concentration (final ~1000-fold dilution): 10 mM),NF-kB SEAP reporter activity,RAW-Dual [2]; agonist: LPS (TLR4) 0.1 ug/mL,1.18
same,NF-kB SEAP reporter activity,RAW-Dual [2]; [6],0.669
same,NF-kB SEAP reporter activity,RAW-Dual [2]; [7],0.9
same,NF-kB SEAP reporter activity,RAW-Dual [2]; [8],1.15
CN1C(CC(=O)c2ccccc2)CCCC1CC(O)c1ccccc1.Cl (centres undefined),NF-kB SEAP reporter activity,RAW-Dual [1]; [4],0.779
same,NF-kB SEAP reporter activity,RAW-Dual [1]; [5],0.909
O=C(O)CN(CC(=O)O)c1ccccc1OCCOc1ccccc1N(CC(=O)O)CC(=O)O (library stock concentration (final ~1000-fold dilution): 10 mM),NF-kB SEAP reporter activity,RAW-Dual [2]; agonist: LPS (TLR4) 0.1 ug/mL,1
same,NF-kB SEAP reporter activity,RAW-Dual [2]; [6],0.989
same,NF-kB SEAP reporter activity,RAW-Dual [2]; [7],1.04
same,NF-kB SEAP reporter activity,RAW-Dual [2]; [8],0.872
O=C(O)CN(CC(=O)O)c1ccccc1OCCOc1ccccc1N(CC(=O)O)CC(=O)O,NF-kB SEAP reporter activity,RAW-Dual [1]; [4],0.994
same,NF-kB SEAP reporter activity,RAW-Dual [1]; [5],1.01
CN1C2=C3N=c4ccccc4=C3CCN2C(=O)c2ccccc21.Cl (library stock concentration (final ~1000-fold dilution): 10 mM),NF-kB SEAP reporter activity,RAW-Dual [2]; agonist: LPS (TLR4) 0.1 ug/mL,1.21
same,NF-kB SEAP reporter activity,RAW-Dual [2]; [6],0.594
same,NF-kB SEAP reporter activity,RAW-Dual [2]; [7],1.28
same,NF-kB SEAP reporter activity,RAW-Dual [2]; [8],1.1
CN1C2=C3N=c4ccccc4=C3CCN2C(=O)c2ccccc21.Cl,NF-kB SEAP reporter activity,RAW-Dual [1]; [4],0.969
same,NF-kB SEAP reporter activity,RAW-Dual [1]; [5],0.999
N#CCC1(n2cc(-c3ncnc4[nH]ccc34)cn2)CN(C2CCN(C(=O)c3ccnc(C(F)(F)F)c3F)CC2)C1,NF-kB SEAP reporter activity,RAW-Dual [1]; [4],0.89
same,NF-kB SEAP reporter activity,RAW-Dual [1]; [5],0.922
CCS(=O)(=O)N1CC(CC#N)(n2cc(-c3ncnc4[nH]ccc34)cn2)C1 (library stock concentration (final ~1000-fold dilution): 10 mM),NF-kB SEAP reporter activity,RAW-Dual [2]; agonist: LPS (TLR4) 0.1 ug/mL,1.65 and 0.788
same,NF-kB SEAP reporter activity,RAW-Dual [2]; [6],1.96 and 2.12
same,NF-kB SEAP reporter activity,RAW-Dual [2]; [7],1.19 and 1.64
same,NF-kB SEAP reporter activity,RAW-Dual [2]; [8],1.77 and 2.42
N#CCC1(n2cc(-c3ncnc4[nH]ccc34)cn2)CN(C2CCN(C(=O)c3ccnc(C(F)(F)F)c3F)CC2)C1 (library stock concentration (final ~1000-fold dilution): 10 mM),NF-kB SEAP reporter activity,RAW-Dual [2]; agonist: LPS (TLR4) 0.1 ug/mL,0.591
same,NF-kB SEAP reporter activity,RAW-Dual [2]; [6],1.09
same,NF-kB SEAP reporter activity,RAW-Dual [2]; [7],1.11
same,NF-kB SEAP reporter activity,RAW-Dual [2]; [8],1.03
N#CCC(C1CCCC1)n1cc(-c2ncnc3[nH]ccc23)cn1 (centres undefined) (library stock concentration (final ~1000-fold dilution): 10 mM),NF-kB SEAP reporter activity,RAW-Dual [2]; agonist: LPS (TLR4) 0.1 ug/mL,0.995 and 0.96 and 0.998
same,NF-kB SEAP reporter activity,RAW-Dual [2]; [6],2.7 and 1.88 and 2.86
same,NF-kB SEAP reporter activity,RAW-Dual [2]; [7],1.81 and 1.49 and 1.69
same,NF-kB SEAP reporter activity,RAW-Dual [2]; [8],2.14 and 2.16 and 2.67
